Experimental findings from PubChem BioAssay (NCI) are described below.

This is part of a sample that, as a whole, favours compounds with a hit. Of some 83,000 tested, about 20% had one in any assay.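 Each cell line was grown in a 96-well plate and treated with one concentration of compound for 48 hours. Values below 10 were considered active.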 Values without a mark were called inactive. The source made the active and inactive calls.

The subject of this assay is HL-60(TB) leukemia. Kind of assay: NCI-60 one-dose screen, 48 h (100 = growth as untreated, 0 = no growth, -100 = all killed). The settings on record: 10 µM unless noted.
For `CC1=C(C(=O)Nc2ccccc2)C(c2cccc3ccccc23)n2c(nc3ccccc32)N1` (centres undefined), the growth is 95%.

`O=c1[nH]c2ccccc2cc1CSc1ccc(Nc2nccc(-c3ccc(C(F)(F)F)cc3)n2)cc1`: the growth is 69.5%. To `NS(=O)(=O)c1ccc(-n2cc(-c3cccc(NC(=O)c4cc(C(F)(F)F)cc(C(F)(F)F)c4)c3)nn2)cc1` belongs 63.4%; to `CC(C)C[C@H](NC(=O)CNC(=O)C[C@H]1O[C@@H]2OC3(C)CC[C@H]4[C@H](C)CC[C@@H]([C@H]1C)[C@@]24O3)B(O)O`, 3.8% (active). The same measure for `N/C(=N\c1nc2ccccc2s1)NC(=O)NCCCCCCO`: 45.8%; for `Cc1ccc(C(=O)Nc2ccc(-n3c(C)nc4c(cnn4-c4ccccc4)c3=O)cc2)cc1`: 51.4%. Regarding `Cc1cccc(C)c1Nc1nnc(-c2c[nH]c3ccccc23)o1`, the growth is 97.2%.

Regarding `COc1cc(/C=C/C(=O)c2cnn(-c3cc(=O)[nH]c4ccc(Br)cc34)c2C)cc(OC)c1OC`, the growth was -19.6% (active). To `O=C(Nc1ccccc1)N1CCN(c2cc(-c3cn(-c4ccccc4)nc3-c3cccc(O)c3)ccn2)CC1` belongs 23.3%.

As to `COc1cc2c3c(n(CCCNCCO)c(=O)c2cc1OC)-c1nc2c(cc1C3=O)OCO2`, the growth is 38.3%.

With `O=C(N/N=C/c1c[nH]c2ccccc12)Nc1ccc(F)c(Cl)c1`, the growth was 15.9%. The same measure for `Cc1ccc(C(=O)Nc2ccc(-n3ccnc3)c(C(F)(F)F)c2)cc1C#Cc1cnc2cccnn12`: -19.6% (active); for `C#C[C@]1(O)CC[C@H]2[C@@H]3CC=C4c5sc(Nc6cc(C)cc(C)n6)nc5CC[C@]4(C)[C@H]3CC[C@@]21C`: -16.4% (active); for `COc1ccc2oc3c4[nH]c5ccccc5c4c4c(c3c2c1)C(=O)N(C(=O)OC(C)(C)C)C4=O`: -7.65% (active).

As to `CN(C)c1ccnc(CNCCSC2(c3ccc(C(F)(F)F)cc3)c3ccccc3CCc3ccccc32)c1`, the growth was -41.9% (active). On to `COc1cc2c3c(n(CCCN4CCOCC4)c(=O)c2cc1OC)-c1nc2c(cc1C3=O)OCO2`, for which the growth is 65.2%. On to `N#Cc1c(NC(=O)c2ccc(C(F)(F)F)cc2C(F)(F)F)sc2c1CCC(=O)C2`, for which the growth is -24% (active). To `COc1nccnc1NS(=O)(=O)c1ccc(NC2=C(Cl)C(=O)c3nc(C)ccc3C2=O)cc1` belongs 100%; to `COc1ccc(/C=C2\C(=N)N=C(SCc3nc4ccccc4[nH]3)NC2=O)cc1`, 103%; to `COc1ccc2[nH]c(O)c(N=NC(=O)Cn3c(-c4ccccc4)nc4cc(C)ccc43)c2c1`, -50.8% (active). To `CCn1c(SCC(=O)Nc2ccc(-c3nc4ccccc4[nH]3)cc2)nc2ccccc2c1=O` belongs 0.454% (active); to `COc1ccc2c(c1)c(-c1cc(N)n3nc(-c4c[nH]c5ccccc45)cc3n1)cn2C`, -32.4% (active); to `O=c1oc2ccccc2cc1-c1csc(N=Nc2c(O)[nH]c3ccc(Cl)cc23)n1`, 99.1%. The same measure for `NS(=O)(=O)c1ccc(N=Nc2c(O)n(CC(=O)Nc3ccccc3Cl)c3ccccc23)cc1`: 45.8%. In the case of `Cc1ccc(C2CC(c3ccc(S(=O)(=O)NCCNc4nc(Nc5ccc(F)cc5)nc(N(C)C)n4)cc3)=Nc3c(N)nc(N)nc3N2)cc1` (centres undefined), the growth is -10.4% (active). With `Cc1ccc(C(=O)Nc2cc(-n3ccnc3C)cc(C(F)(F)F)c2)cc1C#Cc1cnc2cccnn12`, the growth was -28.8% (active). In the case of `CCN(C(=O)CN1C(=O)/C(=C/c2ccco2)SC1=S)C1CCS(=O)(=O)C1` (centres undefined), the growth is 92.4%.

For the compound `COc1ccc(-c2cc(-c3cc(C(=O)c4ccccc4)n4ccc(C)cc34)nc(N)c2C#N)cc1`, the growth was 99.7%. The same measure for `O=C(NNC(=S)NC(=O)c1ccccc1)c1ccc(OCc2nc3ccc(Cl)cc3[nH]2)cc1`: 1.3% (active); for `Cc1[nH]nc2ccc3nc(-c4cn[nH]c4C(F)(F)F)c4c(c3c12)CCCC4`: -0.0725% (active); for `N=C1N=C(SCc2nc3ccccc3[nH]2)NC(=O)/C1=C/c1ccc(Cl)cc1`: 102%.

In the case of `CCc1ccccc1NC(=O)N/C(N)=N/c1nc2ccccc2s1`, the growth was -27.2% (active). The same measure for `COc1cc(CNC(=O)C[C@H](C)CCC=C(C)C)ccc1OCc1cn(-c2ccc(Cl)c(Cl)c2)nn1`: 84%. The same measure for `O=C(Cn1c(/C=C/c2ccc([N+](=O)[O-])cc2)nc2ccccc2c1=O)Nc1ccccc1`: 102%.
